Hit rate of the full screen: of about 69,000 compounds, about 8,600 (12%) showed an effect of 50% or more. The sample holds strong results, similar compounds and a random draw of the others, so the mix is not that of the screen.
Tested on: Plasmodium berghei
Test: Screen against P. berghei liver stage (PbLuc), transformed with Luciferase, at 10uM
Format: functional, HepG2
Conditions: tested at 10 uM

Structure (SMILES)	INHIBITION [%]
Cc1cc(C)c(CNC(=O)NCCNc2ccccn2)c(=O)[nH]1	46.1
CN(Cc1cc[nH]n1)C(=O)c1cn(Cc2c(F)cccc2F)nn1	19.3
Cc1cc(=O)[nH]c(-n2nc(-c3cccs3)cc2N)n1	20.9
O=C(CCOc1ccccc1)N1CCC(Nc2cccnn2)CC1	50.4
Cc1cc2ccccc2n1CCC(=O)N1CCCC(O)(CN(C)C)CC1 (stereo unspecified)	-60.9
O=C(c1ccco1)N1CCN2C[C@H](OCc3cccnc3)C[C@H]2C1	12.4
O=C(Cn1ccnc1)N1C[C@@H]2CC[C@H](Oc3ccccc3Cl)[C@@H]2C1	53.5
O=C(NC[C@]1(O)CN(Cc2ccc(F)cc2)C[C@H]1O)c1ccccn1	18.9
Cc1ccc(C(=O)N2CC[C@H]3[C@H]2CCN3CC2CCOCC2)cn1	57.9
Cn1cnc2c1C(C(=O)N1CCOCC1)N(C(=O)c1ccccc1)CC2 (stereo unspecified)	-31.6
CC(C)C(=O)N1CCC(n2nc(-c3ccco3)ccc2=O)CC1	61.7
CN1CCCc2ccc(S(=O)(=O)NC(=O)C3CC=CC3)cc21	75.4
NC(=O)C1(c2cnccn2)CCCN1C(=O)Cc1ccsc1 (stereo unspecified)	12.84
Cc1cc(NC(=O)CC2(Cn3cnnn3)CCCCC2)nn1C	39.1
Cc1cc(C)n2ncc(CN3CCC(Cn4cc(CO)nn4)CC3)c2n1	20.1
Nc1nc2c(c(N3CCC(CCn4cccn4)CC3)n1)CCNCC2	31.4
c1ccc(-c2nnn3c2COC(CNCc2ccccn2)C3)cc1 (stereo unspecified)	51.2
N#Cc1ccc(Nc2nc3c(s2)C(=O)CN(CC2CC2)C3)cc1	-15.2

Structure (SMILES)	INHIBITION [%]
CN(CC(O)C1CC1)C(=O)Nc1cc(F)cc(Br)c1 (stereo unspecified)	-54.5
CCOCCNc1nc(C2CCCC2)nc2c1cnn2C	2.3
CCN(CCn1cccn1)Cc1nc(-c2cc(F)ccc2F)oc1C	26.1
CCC(C)(N)c1nc(C(C)C)cc(=O)[nH]1 (stereo unspecified)	-4.35
Cc1nc(CNC(=O)N2CCN(c3ccc(Cl)cn3)CC2)sc1C	54.3
Cc1cnc(N2CCN(C)CC2)nc1-c1ccnn1C	16.3
CCC(C(=O)NC1(C(N)=O)CCCC1)n1cccn1 (stereo unspecified)	55.9
O=C1CSC(c2ccccc2)c2c(n(C3CCOCC3)[nH]c2=O)N1 (stereo unspecified)	32.2
O=C(NCc1cc[nH]n1)NCC(O)c1ccccc1F (stereo unspecified)	7.12
Cc1ccc2c(c1)C1(CCNCC1)CC2NCCO (stereo unspecified)	55.7
O=C1NCCN1C1CCN(CCOc2ccccc2F)CC1	63.85
CC(=O)N1CCN(Cc2nnc(C(C)(C)C)o2)CC1	-33.2
Cc1nn(C)cc1-c1cncn1CCc1ccc2c(c1)OCCO2	27.6
O=C(c1ccco1)N1CCc2onc(Cn3cccn3)c2C1	21.5
Cc1nn(C)c(C)c1C1CCCN1C(=O)c1nccnc1N (stereo unspecified)	12.7
CCc1ccc(NS(=O)(=O)C=c2[nH]c(=O)n3cccc3c2=O)cc1	-101
CC(NC(=O)CCOc1ccc(F)cc1)c1nnc2n1CCCCC2 (stereo unspecified)	28.8
CCC1CN(C(=O)c2cccc(OCc3cscn3)c2)CCO1 (stereo unspecified)	32.025

— ChEMBL document CHEMBL4513216, “Probing the Open Global Health Chemical Diversity Library for Multistage-Active Starting Points for Next-Generation Antimalarials” (ACS Infect Dis, 2020)
